Among all 100,000 compounds or so, about 770 (0.77%) were called active. The entries come from a sample that favours actives as a whole. Values without a mark were called inactive. No stated cut-off is given here; in the data, active means inhibition above about 50%; inactive means the rest.
target: Gag-Pol polyprotein (Human immunodeficiency virus type 1 group M subtype B (isolate HXB2)) (UniProt P04585); test: RNase H inhibition, HIV 1 Gag Pol polyprotein, FRET biochemical assay, screening (AID 372); settings: HIV-1 RT RNase H, FRET RNA/DNA substrate fluorescence; at 10 µM; hits give high values

| Structure (SMILES) | inhibition |
| --- | --- |
| Cc1ccc(N=Cc2c(O)n(Cc3ccccc3)c(=O)[nH]c2=O)cc1 | 46% |
| O=C1S/C(=C/c2ccc(F)cc2)C(=O)N1CNc1ccc(I)cc1 | 4% |
| CCCOc1ccccc1/C=N/NC(N)=O | 0% |
| Cc1cc(NS(=O)(=O)c2ccc(NC(=S)NC(=O)c3ccc(Br)cc3)cc2)no1 | 1% |
| O=C(COc1ccc([N+](=O)[O-])cc1)Nc1ccc2oc(-c3ccc(Br)cc3)nc2c1 | 14% |
| COC(=O)c1ccc(-c2ccc(/C=C3\SC(=O)N(c4ccccc4)C3=O)o2)cc1 | 57% (active) |
| N#C/C(=C/Nc1ccccc1F)c1nc(-c2ccc3c(c2)OCO3)cs1 | 12% |
| O=C(Nc1ccc(F)cc1)Nc1nnc(-c2ccccc2SCc2ccccc2)s1 | 25% |
| COc1ccc(C2CC(=O)C3=C(C2)NC(C)=C(C(=O)OCC(C)C)C3c2ccc(OC)c(OC)c2)cc1 (stereo unspecified) | 8% |
| COc1cccc(/C=C2\N=C(c3cccs3)OC2=O)c1OC | 8% |
| O=C(Nc1cccc(Cl)c1Cl)c1ccc(-c2cccc(Cl)c2)o1 | 37% |
| Cc1ccc(CSCCNC(=O)CN(c2cccc(C)c2)S(C)(=O)=O)cc1 | 18% |
| O=C1/C(=C\c2ccc(-c3ccc([N+](=O)[O-])cc3)o2)SC(=S)N1c1ccc(O)cc1 | 52% (active) |
| CC1=C(C(=O)OC2CCCCCC2)C(c2ccc(C)cc2)NC(=O)N1 (stereo unspecified) | 36% |
| CCOc1cc(C(=S)N2CCCCC2)cc(I)c1O | 59% (active) |
| CCOP(=O)(CN1CCN(CP(=O)(OCC)OCC)CC1)OCC | 2% |
| O=C1NC(=S)N(c2cccc(Cl)c2Cl)C(=O)/C1=C/c1ccco1 | 58% (active) |
| CC(C)(C)C(=O)CC(=O)c1ccccc1 | 10% |
| Cc1ccc(-n2c(C)cc(C=C3C(=O)NC(=S)NC3=O)c2C)cc1C | 19% |
| COc1ccc(C2CC(=O)C3=C(C2)Nc2ccccc2NC3c2cccc(Cl)c2Cl)cc1OC (stereo unspecified) | 16% |
| O=C(c1ccc([N+](=O)[O-])cc1[N+](=O)[O-])N1CCN(C(c2ccccc2)c2ccccc2)CC1 | 2% |
| CCOc1ccc(C(=O)NC(=S)Nc2ccc(Cl)c(-c3nc4ccc(C)cc4o3)c2)cc1Cl | 18% |
| Cc1ccc2nc(-c3ccc(NC(=O)c4ccc5ccccc5c4)cc3)oc2c1 | 59% (active) |

| Structure (SMILES) | inhibition |
| --- | --- |
| CCN1C(=O)/C(=C\c2ccc(O)cc2O)SC1=S | 70% (active) |
| COc1ccc2c(c1)-c1c(ssc1=S)C(C)(C)N2C(=O)c1ccc(OC)c(OC)c1 | 4% |
| Cc1nn(-c2ccccc2)c2c1C(c1ccc(O)cc1)C(C#N)=C(N)O2 (stereo unspecified) | 3% |
| Cc1csc(N/N=C/c2c(F)cccc2Cl)n1 | 18% |
| O=[N+]([O-])c1ccc(C2Nc3c(cccc3[N+](=O)[O-])C3C=CCC32)cc1 (stereo unspecified) | 35% |
| Cc1ccc([N+](=O)[O-])cc1S(=O)(=O)n1cnc2ccccc21 | 22% |
| C=CCN1C(=O)/C(=C\c2ccc(-c3ccc([N+](=O)[O-])cc3)o2)C(=O)NC1=S | 10% |
| CC(C)COc1ccc(/C=C2\SC(=S)NC2=O)cc1 | 22% |
| COc1ccccc1/C=C(\C#N)C(N)=O | 0% |
| Cc1ccc(Cl)cc1NC(=O)c1ccc(CN(c2ccccc2)S(C)(=O)=O)cc1 | 10% |
| Cc1sc(NC(=O)COc2ccc(Cl)cc2Cl)c(C(N)=O)c1C | 9% |
| CCOc1ccc(C(=O)NC(=S)Nc2ccc3oc(-c4ccc(C)cc4)nc3c2)cc1Cl | 10% |
| COc1cc2ccccc2cc1C(=O)Nc1ccc(Cl)c(Cl)c1 | 24% |
| CC(=O)N/C(=C\c1ccccc1)C(=O)NCC(=O)O | 6% |
| O=[N+]([O-])c1ccc(Cl)c(C=Nn2c(-c3ccc(Cl)cc3Cl)n[nH]c2=S)c1 | 16% |
| COc1ccc(Br)cc1/C=C1\SC(N2CCCC2)=NC1=O | 19% |
| COc1ccc(OC)c(N2C(=O)C(Cl)=C(N3CCCCC3)C2=O)c1 | 14% |
| CCOC(=O)C1=C(C)N=c2s/c(=C\c3ccc(-c4ccc(Br)cc4[N+](=O)[O-])o3)c(=O)n2C1c1ccccc1 (stereo unspecified) | 48% |
| Cc1ccc(C)c(OCCOc2cccc(/C=C3\SC(=S)NC3=O)c2)c1 | 54% (active) |
| CCOC(=O)c1[nH]c(C)c(C(=O)N/N=C/c2ccc(-c3ccc(Cl)cc3)o2)c1C | 18% |
| CN1c2ccccc2-c2ccccc2C12C=Cc1cc(Br)ccc1O2 (stereo unspecified) | 6% |
| COc1ccccc1CC(=O)Nc1ccc(Br)cc1 | 38% |
| CC(C)(C)c1cc(/C=N/NC(=O)c2ccccc2O)cc(C(C)(C)C)c1O | 25% |

| Structure (SMILES) | inhibition |
| --- | --- |
| O=C(NCc1cccnc1)c1cnn2c(C(F)(F)F)cc(-c3ccc4c(c3)OCO4)nc12 | 11% |
| O=C(NN1C(=O)c2ccc(C(=O)c3ccc4c(c3)C(=O)N(NC(=O)c3ccncc3)C4=O)cc2C1=O)c1ccncc1 | 0% |
| Cc1cc(=O)oc2cc3occ(-c4ccccc4)c3cc12 | 57% (active) |
| COc1ccc(C(=O)NC(=S)Nc2ccc3oc(-c4cccc(F)c4)nc3c2)cc1Br | 56% (active) |
| Cc1nc(/N=C/c2ccc(Br)cc2)sc1C | 8% |
| Cc1cc(C)c2oc(-c3ccc(NC(=O)c4cccnc4)cc3O)nc2c1 | 52% (active) |
| COC(=O)C1=C(C)N(Cc2ccccc2)C(=O)/C1=C\c1c(Cl)cccc1Cl | 47% |
| O=C(NC(=S)Nc1cc([N+](=O)[O-])ccc1F)c1cccc(I)c1 | 4% |
| COc1ccc(C(=O)N2CCN(S(=O)(=O)c3ccccc3)CC2)cc1 | 21% |
| O=C(O)C1Nc2c(cccc2[N+](=O)[O-])C2C=CCC12 (stereo unspecified) | 17% |
| Cc1c(Cc2ccccc2)c(=O)oc2c(C)c(OS(C)(=O)=O)ccc12 | 0% |
| CCOC(=O)C1=C(C)N=c2s/c(=C\c3ccc(-c4ccc(Cl)cc4)o3)c(=O)n2C1c1ccc(SC)cc1 (stereo unspecified) | 0% |
| O=[N+]([O-])c1cc2c(cc1C=Nc1cc(Cl)cc(Cl)c1)OCO2 | 5% |
| Cn1c(-c2ccccn2)nc2ccccc21 | 2% |
| Cc1ccc(-n2c(C)cc(/C=C(/C#N)C(=O)Nc3ccc(Cl)cc3)c2C)cc1C | 8% |
| Cc1cc2nn(-c3ccccc3)nc2cc1NC(=O)/C=C/c1ccccc1 | 12% |
| Cc1ccc2nc(-c3cc(NC(=S)NC(=O)c4cccc(F)c4)ccc3Cl)oc2c1 | 51% (active) |
| CCN(CC)c1ccc(-n2c(O)c(C3=c4ccccc4=NC3=O)sc2=S)cc1 | 50% (active) |
| Cc1ccc2nc(-c3ccc(NC(=O)/C=C/c4cccc([N+](=O)[O-])c4)cc3)oc2c1 | 54% (active) |
| Cc1ccc(C(=O)Nc2ccc3nn(-c4cccc([N+](=O)[O-])c4)nc3c2)cc1 | 54% (active) |
| Cc1cc(C=O)c(C)n1-c1cccc([N+](=O)[O-])c1 | 6% |
| COc1cc(/C=C2\SC(=S)NC2=O)cc(Br)c1OC(C)=O | 4% |
| CC(=O)N(C1=C(N(C)C)C(=O)c2ccccc2C1=O)c1ccc(Br)cc1 | 1% |

| Structure (SMILES) | inhibition |
| --- | --- |
| CCOc1ccc(N2C(=O)/C(=C/c3ccc(OCc4cccc(C(=O)O)c4)cc3)C(=O)NC2=S)cc1 | 5% |
| Cc1ccc(OCCCNC(C)(C)C)c(C(C)(C)C)c1 | 62% (active) |
| CCOc1ccc(-n2c(O)c(C3=c4cc(Br)ccc4=NC3=O)sc2=S)cc1 | 9% |
| COc1ccc(C(=O)Nc2ccc(-c3nc4cc(C)ccc4o3)cc2)cc1Br | 23% |
| COc1ccccc1OCCOc1ccc(C=NNC(=S)Nc2ccccc2)cc1OC | 5% |
| COC(=O)C1=C(C(=O)OC)SC(=C2C(=S)C(C)(C)N(C(=O)/C=C/c3ccc(OC)c(OC)c3)c3ccc(C)cc32)S1 | 40% |
| O=C1/C(=C\c2ccc(O)c(O)c2)SC(=S)N1Cc1ccccc1 | 73% (active) |
| COc1ccc(C2=C/C(=C/c3ccccc3OC)C(=O)O2)c(OC)c1 | 2% |
| COc1ccc(C2/C(=C(/O)c3ccc(Cl)cc3)C(=O)C(=O)N2CCCC(=O)O)cc1 (stereo unspecified) | 4% |
| Fc1ccccc1OCCn1ccnc1 | 7% |
| O=C(Nc1ccc2ccccc2c1)c1ccccc1Cl | 3% |
| Br/C(=C\c1ccccc1)C1Nc2cccc3cccc(c23)N1 | 21% |
| COc1ccc(OC)c(C2NC(=S)NC(C)=C2C(=O)Nc2ccc(C)c(Cl)c2)c1 (stereo unspecified) | 15% |
| CC(C)=NNC(=O)C(=O)Nc1cccc(Cl)c1 | 10% |
| O=C(CSc1nc2ccccc2s1)Nc1ccc(Cl)cc1 | 37% |
| O=C(N/N=C/c1cccc(O)c1O)c1ccccc1 | 31% |
| O=C(CCSc1nc2ccccc2s1)Nc1ccccc1C(F)(F)F | 13% |
| O=C(/C=C/c1ccco1)Nc1ccc2nn(-c3ccccc3)nc2c1 | 24% |
| O=C(CSc1ccccc1)N/N=C/c1ccccc1O | 7% |
| O=C(N/N=C/c1ccc(O)c(O)c1)c1ccc(O)cc1 | 37% |
| O=C(Nc1ccc(-c2nc3cc(Cl)cc(Cl)c3o2)cc1)c1ccc2c(c1)OCCO2 | 58% (active) |
| O=C1OC(c2ccccc2)=C/C1=C/c1ccc(Cl)cc1 | 7% |
